Results filed as inconclusive are left out. Active and inactive are the calls of the source. Calls follow the shape of the dose curve; as a rule, active = well fitted cell-killing curve with a large enough effect; inconclusive = small, poorly fitted or top-dose-only effect, or effect the other way; inactive = flat fitted curve, though single readings scatter.
What was measured:
Assay in all cases: Primary qHTS to identify gynecologic anti-cancer compounds using libraries of approved drugs and bioactive compounds (AID 1345084); also: nearly all actives have a fitted effect of over 55% in size
C33A = details: Gynecologic cancer cell panel viability, ATPlite luminescence, 48 h; series mostly up to 57.5 µM
How it was run: (§1)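 In this quantitative HTS, cell killing is estimated from loss of ATP-dependent luciferase light. Cells see five compound concentrations over a 48 h exposure.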

CAOV3 = details: Gynecologic cancer cell panel viability, ATPlite luminescence, 48 h; series mostly up to 57.5 µM
How it was run: as §1

CASKI = details: Gynecologic cancer cell panel viability, ATPlite luminescence, 48 h; series mostly up to 57.5 µM
How it was run: as §1

Es-2 = details: Gynecologic cancer cell panel viability, ATPlite luminescence, 48 h; series mostly up to 57.5 µM
How it was run: as §1

HeLa = details: Gynecologic cancer cell panel viability, ATPlite luminescence, 48 h; series mostly up to 57.5 µM
How it was run: as §1

Hek293T = details: Gynecologic cancer cell panel viability, ATPlite luminescence, 48 h, control line for the selectivity index; series mostly up to 57.5 µM
How it was run: as §1

JEG-3 = details: Gynecologic cancer cell panel viability, ATPlite luminescence, 48 h; series mostly up to 57.5 µM
How it was run: as §1

OV90 = details: Gynecologic cancer cell panel viability, ATPlite luminescence, 48 h; series mostly up to 57.5 µM
How it was run: as §1

PA-1 = details: Gynecologic cancer cell panel viability, ATPlite luminescence, 48 h; series mostly up to 57.5 µM
How it was run: as §1

SKOV3 = details: Gynecologic cancer cell panel viability, ATPlite luminescence, 48 h; series mostly up to 57.5 µM
How it was run: as §1

Tov-21-G = details: Gynecologic cancer cell panel viability, ATPlite luminescence, 48 h; series mostly up to 57.5 µM
How it was run: as §1

Tov112D = details: Gynecologic cancer cell panel viability, ATPlite luminescence, 48 h; series mostly up to 57.5 µM
How it was run: as §1

Measured: Potency
Potency is read from the fitted curve at half-maximal effect.

O=C(CCc1nnc2n(Cc3ccc(Cl)cc3)c(=O)c3ccccc3n12)NCCC1=CCCCC1
inactive: C33A | CAOV3 | CASKI | Es-2 | HeLa | Hek293T | JEG-3 | OV90 | PA-1 | SKOV3 | Tov-21-G | Tov112D

CC(=O)OC[C@]12[C@H](OC(C)=O)C(=O)[C@@H]3[C@@H](OC(C)=O)[C@@]14O[C@@]3(C)COC(=O)c1cccnc1[C@@H](C)[C@H](C)C(=O)O[C@@H]([C@H](O)[C@@H]2OC(C)=O)[C@]4(C)O
inactive: C33A | CAOV3 | CASKI | Es-2 | HeLa | Hek293T | JEG-3 | OV90 | PA-1 | SKOV3 | Tov-21-G | Tov112D

CC1=CC(=O)CC2C1(O)CCC(C)C21CC(c2ccoc2)OC1=O (stereo not given)
inactive: C33A | CAOV3 | CASKI | Es-2 | HeLa | Hek293T | JEG-3 | OV90 | PA-1 | SKOV3 | Tov-21-G | Tov112D

CC12CCC3c4ccc(O)cc4CCC3C1CC(OC1OC(C(=O)O)C(O)C(O)C1O)C2O (stereo not given)
inactive: C33A | CAOV3 | CASKI | Es-2 | HeLa | Hek293T | JEG-3 | OV90 | PA-1 | SKOV3 | Tov-21-G | Tov112D

CC1=CC(=O)CC(C)(C)C1/C=C/C(C)O[C@@H]1O[C@H](CO)[C@@H](O)[C@H](O)[C@H]1O[C@@H]1OC[C@](O)(CO)[C@H]1O (stereo not given in full)
inactive: C33A | CAOV3 | CASKI | Es-2 | HeLa | Hek293T | JEG-3 | OV90 | PA-1 | SKOV3 | Tov-21-G | Tov112D

C=CC(C)(CC/C=C(\C)C(=O)OC)OC1OC(COC(=O)CC(C)(O)CC(=O)O)C(OC2OC(CO)C(O)C(O)C2O)C(O)C1O (stereo not given)
inactive: C33A | CAOV3 | CASKI | Es-2 | HeLa | Hek293T | JEG-3 | OV90 | PA-1 | SKOV3 | Tov-21-G | Tov112D

CC1CCN(C(=O)CC#N)CC1N(C)c1ncnc2[nH]ccc12 (stereo not given)
inactive: C33A | CAOV3 | CASKI | Es-2 | HeLa | Hek293T | JEG-3 | OV90 | PA-1 | SKOV3 | Tov-21-G | Tov112D

OC[C@H]1O[C@@H](OC[C@H]2O[C@@H](OC/C=C/c3ccccc3)[C@H](O)[C@@H](O)[C@@H]2O)[C@@H](O)[C@@H]1O
inactive: C33A | CAOV3 | CASKI | Es-2 | HeLa | Hek293T | JEG-3 | OV90 | PA-1 | SKOV3 | Tov-21-G | Tov112D

COC(=O)N[C@H](C(=O)N1[C@@H]2CC[C@@H](C2)[C@H]1c1nc2ccc(-c3ccc4c(c3)C(F)(F)c3cc(-c5cnc([C@@H]6CCC7(CC7)N6C(=O)[C@@H](NC(=O)OC)C(C)C)[nH]5)ccc3-4)cc2[nH]1)C(C)C
inactive: C33A | CAOV3 | CASKI | Es-2 | HeLa | Hek293T | JEG-3 | OV90 | PA-1 | SKOV3 | Tov-21-G | Tov112D

Nc1ncnc2c([C@@H]3N[C@H](CO)[C@@H](O)[C@H]3O)c[nH]c12
inactive: C33A | CAOV3 | CASKI | Es-2 | HeLa | Hek293T | JEG-3 | OV90 | PA-1 | SKOV3 | Tov-21-G | Tov112D

C=CC(C)(C)c1[nH]c2ccccc2c1C[C@@H]1NC(=O)[C@H](Cc2c[nH]c3ccccc23)NC1=O
inactive: C33A | CAOV3 | CASKI | Es-2 | HeLa | Hek293T | JEG-3 | OV90 | PA-1 | SKOV3 | Tov-21-G | Tov112D

C=CC1(C)C=C2CCC3C(C)(C)C(O[C@@H]4O[C@@H](CO)[C@H](O)[C@H]4O)CCC3(C)C2CC1O[C@@H]1O[C@H](C)[C@H](O)[C@H](O)[C@H]1O (stereo not given in full)
inactive: C33A | CAOV3 | CASKI | Es-2 | HeLa | Hek293T | JEG-3 | OV90 | PA-1 | SKOV3 | Tov-21-G | Tov112D

c1cn2cc(-c3ccc4cn[nH]c4c3)nc(Nc3ccc(N4CCOCC4)cc3)c2n1
active: C33A 2240 nM | CAOV3 2000 nM | CASKI 2820 nM | Es-2 2510 nM | HeLa 2820 nM | Hek293T 2240 nM | JEG-3 2820 nM | OV90 1780 nM | PA-1 1780 nM | SKOV3 2820 nM | Tov-21-G 2240 nM | Tov112D 2240 nM

COc1cc(O)c([C@@H](CC(=O)N2CC(C)CC(C)C2)c2ccc3c(c2)OCO3)c(OC)c1 (stereo not given in full)
inactive: C33A | CAOV3 | CASKI | Es-2 | HeLa | Hek293T | JEG-3 | OV90 | PA-1 | SKOV3 | Tov-21-G | Tov112D

Cc1cc(Cl)ccc1COc1ccnn1-c1cc(C(=O)O)ccn1
inactive: C33A | CAOV3 | CASKI | Es-2 | HeLa | Hek293T | JEG-3 | OV90 | PA-1 | SKOV3 | Tov-21-G | Tov112D
